Results filed as inconclusive are left out. Activity calls are given as the source filed them. The call rests on the fitted dose curve; in most records, active means well fitted curve in the direction sought with a large enough effect; inconclusive means small, poorly fitted or top-dose-only effect, or another doubt; inactive means no such curve, though single readings can be large; an effect the other way counts as inactive or inconclusive. Residues, ends and D or L forms follow the SMILES beside them. *: point of attachment. Cbz = O=C(OCc1ccccc1)*
Columns and labels:
[1] = Quantitative High-Throughput drug screen in 47 multiple myeloma cell lines against the NCATS MIPE library collection: KHM11_PLB cell viability assay (AID 1918962); further: nearly all actives have a fitted effect of over 35% in size
Outline: (§1)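 Inhibition of cell viability is measured here. Each line was plated at 500 cells per well, treated with MIPE 4.0 drugs, kept 48 hours at 37C, then assayed for ATP content by CellTiter-Glo luminescence.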

[2] = Quantitative High-Throughput drug screen in 47 multiple myeloma cell lines against the NCATS MIPE library collection: JIM3_ECACC cell viability assay (AID 1918963; further: nearly all actives have a fitted effect of over 35% in size)
Outline: as §1

[3] = Quantitative High-Throughput drug screen in 47 multiple myeloma cell lines against the NCATS MIPE library collection: JIM1_ECACC cell viability assay (AID 1918964)
Outline: (§2)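 Relative luminescence from CellTiter-Glo served as the viability signal, referenced to DMSO-treated (100%) and cell-free medium (0%) controls. Treatment lasted 48 hours at 37C with 500 cells per well.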

[4] = Quantitative High-Throughput drug screen in 47 multiple myeloma cell lines against the NCATS MIPE library collection: INA6_PLB cell viability assay (AID 1918965; further: nearly all actives have a fitted effect of over 55% in size)
Outline: (§3)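 qHTS of the MIPE 4.0 collection: 500 myeloma cells/well, 48 h drug exposure at 37C in 5% CO2, then CellTiter-Glo for 5 min at room temperature before luminescence reading.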

[5] = Quantitative High-Throughput drug screen in 47 multiple myeloma cell lines against the NCATS MIPE library collection: JJN3_DSMZ cell viability assay (AID 1918966; further: nearly all actives have a fitted effect of over 50% in size)
Outline: as §2

[6] = Quantitative High-Throughput drug screen in 47 multiple myeloma cell lines against the NCATS MIPE library collection: H1112_PLB cell viability assay (AID 1918967; further: nearly all actives have a fitted effect of over 30% in size)
Outline: as §2

[7] = Quantitative High-Throughput drug screen in 47 multiple myeloma cell lines against the NCATS MIPE library collection: Karpas25_ECACC cell viability assay (AID 1918968; further: nearly all actives have a fitted effect of over 35% in size)
Outline: as §2

[8] = Quantitative High-Throughput drug screen in 47 multiple myeloma cell lines against the NCATS MIPE library collection: KMS27_JCRB cell viability assay (AID 1918970); details: KMS27 myeloma cells, CellTiter-Glo ATP viability, 48 h; viability (% of DMSO): at 45.8 µM (top of the series); further: nearly all actives have a fitted effect of over 30% in size
Outline: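 CellTiter-Glo luminescence after 48 h drug exposure at 37 °C; 500 cells/well, 1536-well format, pin-tool compound addition; DMSO = 100%, media-only = 0% viability.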

[9] = Quantitative High-Throughput drug screen in 47 multiple myeloma cell lines against the NCATS MIPE library collection: KMS12BM_JCRB cell viability assay (AID 1918971); further: nearly all actives have a fitted effect of over 35% in size
Outline: (§4)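 Viability readout: CellTiter-Glo luminescence following 5 min room-temperature incubation with reagent. Prior exposure: 48 h, 37C, humidified 5% CO2, 500 cells per well.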

[10] = Quantitative High-Throughput drug screen in 47 multiple myeloma cell lines against the NCATS MIPE library collection: KMS12PE_JCRB cell viability assay (AID 1918972); further: nearly all actives have a fitted effect of over 30% in size
Outline: as §3

[11] = Quantitative High-Throughput drug screen in 47 multiple myeloma cell lines against the NCATS MIPE library collection: KMS21BM_JCRB cell viability assay (AID 1918974); details: ATP luminescence, 48 h; viability: at 45.8 µM (top of the series)
Outline: as §2

[12] = Quantitative High-Throughput drug screen in 47 multiple myeloma cell lines against the NCATS MIPE library collection: KMS26_JCRB cell viability assay (AID 1918975); further: nearly all actives have a fitted effect of over 45% in size
Outline: as §4

[13] = Quantitative High-Throughput drug screen in 47 multiple myeloma cell lines against the NCATS MIPE library collection: MOLP8_DSMZ cell viability assay (AID 1918977); further: nearly all actives have a fitted effect of over 45% in size
Outline: (§5)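 Viability after 48 h drug exposure was measured as ATP-dependent luminescence. Cells, 500 per well, sat at 37 °C under 5% CO2; DMSO wells set 100%, media-only wells 0%.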

[14] = Quantitative High-Throughput drug screen in 47 multiple myeloma cell lines against the NCATS MIPE library collection: NCIH929_DSMZ cell viability assay (AID 1918978); further: nearly all actives have a fitted effect of over 35% in size
Outline: as §5

[15] = Quantitative High-Throughput drug screen in 47 multiple myeloma cell lines against the NCATS MIPE library collection: OCIMY1_PLB cell viability assay (AID 1918979); further: nearly all actives have a fitted effect of over 35% in size
Outline: as §5

[16] = Quantitative High-Throughput drug screen in 47 multiple myeloma cell lines against the NCATS MIPE library collection: MM1S_ATCC cell viability assay (AID 1918980); further: nearly all actives have a fitted effect of over 45% in size
Outline: as §5

[17] = Quantitative High-Throughput drug screen in 47 multiple myeloma cell lines against the NCATS MIPE library collection: MM1R_ATCC cell viability assay (AID 1918981); further: nearly all actives have a fitted effect of over 35% in size
Outline: as §5

[18] = Quantitative High-Throughput drug screen in 47 multiple myeloma cell lines against the NCATS MIPE library collection: MMM1_PLB cell viability assay (AID 1918976); further: nearly all actives have a fitted effect of over 35% in size
Outline: as §5

[19] = Quantitative High-Throughput drug screen in 47 multiple myeloma cell lines against the NCATS MIPE library collection: KMS20_JCRB cell viability assay (AID 1918973); further: nearly all actives have a fitted effect of over 45% in size
Outline: as §2

[20] = Quantitative High-Throughput drug screen in 47 multiple myeloma cell lines against the NCATS MIPE library collection: LP1_DSMZ cell viability assay (AID 1918982); further: nearly all actives have a fitted effect of over 35% in size
Outline: as §5
Potency means the concentration at half of the fitted maximal effect.

| Structure (SMILES) | Potency [1] | Potency [2] | Potency [3] | Potency [4] | Potency [5] | Potency [6] | Potency [7] | Potency [8] | Potency [9] | Potency [10] | Potency [11] | Potency [12] | Potency [13] | Potency [14] | Potency [15] | Potency [16] | Potency [17] | Potency [18] | Potency [19] | Potency [20] |
| --- | --- | --- | --- | --- | --- | --- | --- | --- | --- | --- | --- | --- | --- | --- | --- | --- | --- | --- | --- | --- |
| CN(C)c1ccc(C(=O)NCCCCCCC(=O)NO)cc1 | 1660 nM (active) | 2960 nM (active) | 93.5 nM (active) | 166 nM (active) | 1050 nM (active) | 1870 nM (active) | 469 nM (active) | 66.2 nM (active) | 235 nM (active) | 93.5 nM (active) | 41.8 nM (active) | 2960 nM (active) | 743 nM (active) | 833 nM (active) | 1870 nM (active) | 833 nM (active) | 590 nM (active) | – | – | – |
| NC(=O)N1CCC(CC(=O)N2CCC([C@H]3c4ncc(Br)cc4CCc4cc(Cl)cc(Br)c43)CC2)CC1 | 37.2 nM (active) | 18700 nM (active) | 5900 nM (active) | 7430 nM (active) | 16600 nM (active) | 10500 nM (active) | 14800 nM (active) | – | 18700 nM (active) | 11800 nM (active) | 13200 nM (active) | 20900 nM (active) | – | – | 20900 nM (active) | 16600 nM (active) | 20900 nM (active) | 16600 nM (active) | – | – |
| CCN(CC)Cc1ccc2cc(COC(=O)Nc3ccc(C(=O)NO)cc3)ccc2c1 | 1320 nM (active) | 1480 nM (active) | 469 nM (active) | 74.3 nM (active) | 833 nM (active) | 1180 nM (active) | 372 nM (active) | 235 nM (active) | 469 nM (active) | 469 nM (active) | – | 743 nM (active) | – | 590 nM (active) | 1320 nM (active) | 590 nM (active) | – | – | 332 nM (active) | 935 nM (active) |
| CCCNS(=O)(=O)Nc1ncnc(OCCOc2ncc(Br)cn2)c1-c1ccc(Br)cc1 | inactive | inactive | inactive | inactive | inactive | inactive | inactive | inactive | inactive | inactive | – | – | – | – | inactive | inactive | inactive | – | – | inactive |
| CC(C)C[C@@H](C=O)NC(=O)[C@H](CC(C)C)NC(=O)[C@H](CC(C)C)NC(=O)OCc1ccccc1 (Cbz-Leu-Leu-Leu-aldehyde) | 187 nM (active) | 526 nM (active) | 209 nM (active) | 148 nM (active) | 469 nM (active) | 264 nM (active) | 235 nM (active) | 166 nM (active) | 469 nM (active) | 105 nM (active) | – | 590 nM (active) | 469 nM (active) | 118 nM (active) | 332 nM (active) | 166 nM (active) | 332 nM (active) | 2350 nM (active) | 526 nM (active) | 662 nM (active) |
| C=CC[C@@H]1C=C(C)C[C@H](C)C[C@H](OC)[C@H]2O[C@@](O)(C(=O)C(=O)N3CCCC[C@H]3C(=O)O[C@H](C(C)=C[C@@H]3CC[C@H](O)[C@H](OC)C3)[C@@H](C)[C@@H](O)CC1=O)[C@@H](C)C[C@@H]2OC | 2640 nM (active) | 3720 nM (active) | 1180 nM (active) | 935 nM (active) | 662 nM (active) | 3320 nM (active) | 2960 nM (active) | 743 nM (active) | 1480 nM (active) | 1870 nM (active) | – | 935 nM (active) | – | 3320 nM (active) | 2640 nM (active) | 1180 nM (active) | 833 nM (active) | 3320 nM (active) | – | 3320 nM (active) |
| Cn1c(Nc2ccc(C(F)(F)F)cc2)nc2cc(Oc3ccnc(-c4ncc(C(F)(F)F)[nH]4)c3)ccc21 | 18700 nM (active) | 18700 nM (active) | 9350 nM (active) | 20900 nM (active) | 16600 nM (active) | 8330 nM (active) | 3720 nM (active) | 14800 nM (active) | – | 5260 nM (active) | – | – | 6620 nM (active) | – | – | 9350 nM (active) | – | – | – | – |
| CCNC(=O)c1cc2c(-c3cc(OCCN4CCCC4)c(Cl)cc3Cl)nc(N)nc2s1 | 590 nM (active) | 935 nM (active) | 469 nM (active) | 590 nM (active) | 2350 nM (active) | 6620 nM (active) | 833 nM (active) | 1180 nM (active) | 1480 nM (active) | 418 nM (active) | – | 2350 nM (active) | – | 935 nM (active) | 3320 nM (active) | 1660 nM (active) | 2090 nM (active) | 2960 nM (active) | 1660 nM (active) | – |
| CC(C)C[C@H](NC(=O)[C@@H](NC(=O)c1cccc(-c2ccccc2)n1)[C@@H](C)O)B(O)O | 18.7 nM (active) | 37.2 nM (active) | 10.5 nM (active) | 1 nM (active) | 41.8 nM (active) | 33.2 nM (active) | 13.2 nM (active) | 23.5 nM (active) | 37.2 nM (active) | 10.5 nM (active) | – | 41.8 nM (active) | 29.6 nM (active) | 11.8 nM (active) | 16.6 nM (active) | 13.2 nM (active) | – | 3720 nM (active) | – | 29.6 nM (active) |
